Source: PubChem (National Center for Advancing Translational Sciences (NCATS))
DT40 TDP1 CPT: growth inhibition of DT40 Tdp1-/-;hTDP1 cells with camptothecin (screen for TDP1 inhibitors) | chicken DT40 Tdp1-/-;hTDP1 cells + 20 nM CPT, ATP luminescence, 48 h | Potency, µM (doses to about 46.2 µM), inactives show at the top dose activity change, negative = growth inhibition, hits mostly inhibitors | 420,000 compounds, 12% hits | AID 686979; also: potency is read from the fitted curve at half-maximal effect; % is scaled to controls: 0 for no effect and ±100 for the full control effect; nearly all actives have a fitted effect of over 55% in size
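Chicken DT40 Tdp1-/- cells stably complemented with human TDP1 were seeded at 400 cells/well in medium containing 20 nM camptothecin, exposed to pin-transferred compounds, and grown at 37 °C for at least 48 hr. Viability was read as ATP luminescence.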
IL1B secr inh: blocks inflammasome-driven IL-1 beta release; 360,000 compounds, 4.7% hits; AID 743279; activity change, % at 57.5 µM; THP-1 LPS/ATP IL-1B secretion, AlphaLISA, 16 h; stronger effect = lower value; in the data active = activity change below about -50%; inconclusive = mostly about -30% to -49%; also: % is scaled to controls: 0 for no effect and ±100 for the full control effect
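Secreted IL-1B measured by AlphaLISA bead assay after 16 h compound exposure of THP-1 cells; compounds (final up to 57.5 uM) added 1 h before LPS (250 ng/mL) and ATP (1.25 mM) stimulation; lower signal means less secretion.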
HepG2 viability: HepG2 cytotoxicity, counter-screen for TGF-b inhibitors; 410,000 compounds, 0.76% hits; Potency, µM (highest dose often 46.1 µM), inactives show at the top dose activity change, negative = cytotoxicity, most hits filed as cytotoxic; AID 588856; HepG2 CAGA-GFP viability, ATP luminescence, 18 h; also: potency is read from the fitted curve at half-maximal effect
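CellTiter-Glo luminescence gave cytotoxicity after 18 hours at 37 degrees C. The cells were HepG2 CAGA-GFP in 1% FBS DMEM, stimulated with 500 pg/mL TGF-beta after compound addition. %Activity was normalised to no-cell wells (complete cell-killing) and DMSO (no toxicity), and curves were fitted and classified.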
S-ASM inh: human S-ASM enzyme inhibition. P17405. placental ASM, HMU-PC fluorogenic substrate, 60 min. Potency, µM (doses to about 57.5 µM), without a hit: top-dose activity change, negative = inhibition, most hits filed as inhibitors. 340,000 compounds, 0.006% hits. AID 504937; also: potency is read from the fitted curve at half-maximal effect
Target sequence (P17405 47-631 limits assumed): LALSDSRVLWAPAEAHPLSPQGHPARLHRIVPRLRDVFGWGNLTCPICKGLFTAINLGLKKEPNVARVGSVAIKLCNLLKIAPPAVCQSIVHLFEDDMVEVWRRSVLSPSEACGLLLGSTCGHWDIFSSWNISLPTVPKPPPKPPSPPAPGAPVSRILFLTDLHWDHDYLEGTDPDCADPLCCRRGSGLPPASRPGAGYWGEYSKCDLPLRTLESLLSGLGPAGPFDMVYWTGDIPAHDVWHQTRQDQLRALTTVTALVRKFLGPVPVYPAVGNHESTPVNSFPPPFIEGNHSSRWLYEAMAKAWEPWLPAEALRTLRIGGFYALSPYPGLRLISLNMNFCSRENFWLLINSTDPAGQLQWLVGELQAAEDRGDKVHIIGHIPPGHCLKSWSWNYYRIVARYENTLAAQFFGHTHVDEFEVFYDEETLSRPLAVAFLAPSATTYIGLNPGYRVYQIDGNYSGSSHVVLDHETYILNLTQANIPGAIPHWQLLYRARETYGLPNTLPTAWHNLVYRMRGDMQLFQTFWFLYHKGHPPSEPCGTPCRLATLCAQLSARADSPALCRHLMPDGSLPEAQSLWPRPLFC
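Steps: dispense placental human ASM, pin compound, wait 10 min at room temperature, add HMU-PC0 substrate at 9 uM final, incubate 60 min at 37 °C, add stop solution raising pH to 10, read fluorescence.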
DT40 TDP1 no CPT: qHTS for Inhibitors of human tyrosyl-DNA phosphodiesterase 1 (TDP1): qHTS in cells in absence of CPT. Potency, µM (series often up to 46.2 µM), without a hit: at the top dose activity change, negative = growth inhibition, hits mostly inhibitors. 420,000 compounds, 15% hits. DT40 Tdp1-/- hTDP1 cells, no CPT, ATP luminescence, 48 h; also: potency is read from the fitted curve at half-maximal effect; % is scaled to controls: 0 for no effect and ±100 for the full control effect; nearly all actives have a fitted effect of over 55% in size
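Chicken DT40 Tdp1-/- cells stably complemented with human TDP1 were seeded at 400 cells/well with DMSO in place of 20 nM camptothecin. After compound pinning, cells grew at least 48 hr at 37 °C; viability read by CellTiter-Glo luminescence.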
TGFb SMAD3 inh: blocks TGF-b signaling | HepG2 CAGA-GFP TGF-b/SMAD3 reporter, GFP fluorescence, 18 h; TGF-beta stimulated, 500 pg/mL final | Potency, µM (titrated, usually from 46.1 µM), for the others: at the top dose activity, negative = inhibition, hits mostly inhibitors | 410,000 compounds, 1.2% hits | AID 588855; also: potency is read from the fitted curve at half-maximal effect; % is scaled to controls: 0 for no effect and ±100 for the full control effect; nearly all actives have a fitted effect of over 65% in size
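HEPG2 CAGA-GFP, 1000 cells/well; 2 h settle, 37 C; cpd via pin tool; TGF-b 500 pg/mL final; 18 h, 37 C; GFP imaging ex488/em500-530; %Activity normalised to -TGF-b and +DMSO controls; CRC fit, curve class.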
Starred values were filed as active, the others as inactive; ? = inconclusive; / = no result shown. This is a sample that favours compounds with a hit; in the whole collection about 19% have one here. Unless noted, calls follow the shape of the dose curve; as a rule, active = well fitted curve in the direction sought with a large enough effect; inconclusive = small, poorly fitted or top-dose-only effect, or another doubt; inactive = no such curve, though single readings can be large; an effect the other way counts as inactive or inconclusive.

SMILES	DT40 TDP1 CPT	IL1B secr inh	HepG2 viability	S-ASM inh	DT40 TDP1 no CPT	TGFb SMAD3 inh
CC1(C(=O)Nc2ccccc2Br)CCN1C(=O)Cc1ccc(Cl)cc1Cl (configuration not stated)	23.1µM*	-12.1	-11.0%	/	16.4µM*	-25.4%
CCC(C)[C@H]1CNCCN1CCC12CC3CC(CC(C3)C1)C2 (some centres not stated)	25.9µM*	-61.8*	-40.5%	7.5%	11.6µM*	-11.6%
C#CCN(C[C@H]1[C@H](OC(=O)NC2CC2)[C@H](OC(=O)NC2CC2)C[C@H]2C(=O)N(c3ccccc3)C(=O)[C@@H]12)S(=O)(=O)c1ccc(C)cc1	-13.9%	10.6	6.0%	/	-11.9%	4.1%
Cc1cc2c(c(/C=C/C(=O)c3ccccc3)c1)OC1(C=C2)Oc2ccccc2C(=O)N1C (configuration not stated)	?	-104.4*	-2.4%	-1.7%	25.9µM*	?
CC(C)CN(C(=O)CN(C)CC(=O)Nc1ccc(Cl)c(C(F)(F)F)c1)c1c(N)n(CC(C)C)c(=O)[nH]c1=O	?	-65.8*	-8.0%	12.1%	18.4µM*	-2.5%
O=C(Nc1ccc(CN2CCOCC2)cc1)c1ccc(-c2cccc(Cl)c2)o1	?	-59.9*	-30.4%	-5.6%	?	-9.4%
COc1ccc(NS(=O)(=O)c2ccc(N3CCOCC3)c(NC(=O)C(C)C)c2)cc1	16.4µM*	5.2	1.7%	5.0%	18.4µM*	17.9%
CCOC(=O)c1c(C)[nH]c(C(=O)OCC(=O)NC2(C#N)CCCCC2)c1C	?	?	1.7%	-2.3%	?	-8.0%
CCOc1ccc(C2Sc3ccccc3NC3=C2C(=O)OC3)cc1 (configuration not stated)	?	0.0	-5.8%	?	?	-17.4%
Cc1ccc(C)c(SCC(=O)N(C)CC(=O)Nc2ccc(N3CCOCC3)cc2)c1	-17.7%	-1.6	-3.3%	0.6%	-20.2%	-1.6%
S=C(SSC(=S)N1CCOCC1)N1CCOCC1	0.0461µM*	17.2	0.708µM*	/	0.0259µM*	0.562µM*
COc1ccccc1N1CCN(C(=O)COc2cc(C)cc3oc(=O)cc(C)c23)CC1	16.4µM*	-7.9	-4.9%	-0.6%	20.6µM*	-3.3%
CCCN(C(=O)CSc1nc(C2CC2)n(-c2ccccc2)n1)C1CCS(=O)(=O)C1 (configuration not stated)	-2.6%	-29.0	-7.3%	-2.8%	17.3%	-9.7%
O=C(CCNc1ccc(Cl)c(C(F)(F)F)c1)c1ccco1	7.31µM*	-4.9	-67.4%	-2.7%	9.2µM*	3.8%
CN(c1ccccc1)S(=O)(=O)c1ccc(NC(=O)c2cc(=O)c3ccccc3o2)cc1	13µM*	/	0.1%	/	16.4µM*	1.6%
O=C(Cn1cc(C(=O)C2CC2)c2ccccc21)NCc1ccc2c(c1)OCO2	?	-29.0	0.2%	-1.0%	?	-2.5%
CCOC(=O)c1ccc(N(CC2CO2)S(=O)(=O)c2ccc(C)cc2)cc1 (configuration not stated)	13µM*	?	-18.8%	-1.3%	16.4µM*	-1.8%
CCOc1ccccc1NC(=O)CCCNC(=O)Cn1cnc2sc(C)c(C)c2c1=O	?	-7.5	-14.4%	1.0%	?	-18.7%
C[C@@H]1CN([C@@H](C)CO)S(=O)(=O)c2ccc(Br)cc2O[C@H]1CN(C)C(=O)C1CCCCC1	25.9µM*	-29.9	22.3%	/	16.4µM*	-4.1%
O=C(/C=C/c1ccccn1)c1cc(Cl)cc(Cl)c1O	?	-80.4*	-30.2%	-3.1%	?	-24.9%
OCC[C@@H]1C[C@H](O)[C@@H](O)[C@@]2(CCCc3ccccc3O2)O1	-5.3%	14.4	-14.5%	0.9%	-3.0%	23.7%
Cn1c(CNC(=O)C2CCC(=O)N(CCc3cccc(F)c3)C2)nc2ccccc21 (configuration not stated)	?	-8.1	-4.6%	-0.4%	?	-0.3%
COc1cccc(Cn2nnc(C(=O)Nc3cc(C)ccc3OC)c2N)c1	25.9µM*	-4.0	0.7%	-7.9%	-25.8%	?
Cc1ccc2c(C)nc(Nc3nc(CSc4nnc(C)s4)cc(=O)[nH]3)nc2c1	11.2µM*	?	-34.1%	-2.5%	20µM*	-14.6%
COc1ccc(C(=O)N=C2SC3CS(=O)(=O)CC3N2Cc2ccccc2)cc1OC (configuration not stated)	?	?	-15.0%	-3.5%	-12.7%	2.4%
SMILES	DT40 TDP1 CPT	IL1B secr inh	HepG2 viability	S-ASM inh	DT40 TDP1 no CPT	TGFb SMAD3 inh
O=c1c2ccccc2sn1-c1ccc(Cl)cc1Cl	6.51µM*	-105.5*	-58.3%	/	2.91µM*	?
Clc1cccc(CNc2ccn3nc(-c4ccc(OCCN5CCOCC5)cc4)cc3n2)c1	8.2µM*	-4.7	-48.4%	/	11.6µM*	11.2µM*
O=C1CC(c2nc3ccccc3n2CCC2CCCCC2)CN1c1ccccc1Cl (configuration not stated)	-18.8%	/	-13.5%	/	?	-17.3%
Cc1ccc(Nc2nnc(-c3ccc(C)c(S(=O)(=O)N4CCN(C)CC4)c3)c3ccccc23)cc1	18.4µM*	/	0.0%	/	16.4µM*	-29.7%
[O-][n+]1nc2ccccc2c2ccccc21	-2.5%	-19.1	-65.4%	187.1%	-17.2%	2.3%
CC1CCCCN1CCCNC(=O)c1[nH]c2ccccc2c1Sc1ccc(Cl)cc1 (configuration not stated)	10.3µM*	/	-108.7%	/	13µM*	?
CCN(C1CCCCC1)S(=O)(=O)c1ccc(-n2cnnn2)c(C)c1	21.4%	7.3	13.2%	0.9%	-15.1%	13.5%
O=C(O)C1CCCN(S(=O)(=O)Cc2ccccc2)C1 (configuration not stated)	1.6%	-11.9	-7.2%	2.9%	26.3%	-4.7%
COc1ccc(C2C(C#N)=C(N)Oc3cc(C)n(Cc4ccncc4)c(=O)c32)cc1 (configuration not stated)	4.61µM*	-9.3	11.7%	0.8%	2.06µM*	0.0%
CC1CN(S(=O)(=O)c2cc(C(=O)N(CCc3ccccc3)Cc3ccccc3)ccc2Cl)CC(C)O1 (configuration not stated)	11.6µM*	-4.0	-16.1%	-0.2%	10.3µM*	-21.0%
C/C(=N\OCC(=O)Nc1ccccc1Br)c1cccs1	-24.4%	-5.8	5.2%	8.4%	?	-10.4%
CC1CCCCN1S(=O)(=O)c1ccccc1[N+](=O)[O-] (configuration not stated)	-18.8%	16.9	6.4%	2.3%	0.0%	-1.2%
Cc1ccc(Cl)c(NC(=O)Nc2csc3c2CCCC3)c1	?	/	-9.0%	/	?	16.8%
COc1ccc(C(=O)NCCCNc2nc3cc(C)cc(C)c3cc2C#N)cc1	?	33.4	-0.5%	/	20.6µM*	-3.3%
Cc1cc(C)n2c(SCC(=O)N(CC(C)C)c3c(N)n(CC(C)C)c(=O)[nH]c3=O)nnc2n1	1.7%	9.7	33.7%	14.2%	7.5%	14.9%
O=C(c1ccc(Cl)cc1Cl)N1CCC(C(=O)N2CCOCC2)CC1	10.0%	-11.5	-6.8%	2.9%	2.5%	-1.8%
O=C(NCc1ccccc1)C1(C(F)(F)F)C/C(=C/Cc2ccccc2)CCCO1 (configuration not stated)	/	/	3.6%	/	/	-27.0%
